The source of these data is ChEMBL document CHEMBL1961873, “Compounds: GSK PKIS; Assays: Nanosyn kinase panel” (2012).

“And” between values parts separate entries of the source, which are not always exact repeats. Equal values may be shown once.

Test [1] has as its target Rho-associated protein kinase 1 (Homo sapiens) (UniProt Q13464). Conditions: at 1 µM.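 Note: reported values are mean percent inhibition of ROCK1.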
The target of test [2] is Rho-associated protein kinase 2 (Homo sapiens) (UniProt O75116). The note with it: at 0.1 µM.
Test [3] shares this target. The note with it: at 1 µM.
In test [4] the target is Ribosomal protein S6 kinase alpha-1 (Homo sapiens) (UniProt Q15418). The note with it: at 0.1 µM.
Test [5] shares this target. Conditions: at 1 µM.
Test [6] deals with Ribosomal protein S6 kinase alpha-3 (Homo sapiens) (UniProt P51812). The note with it: at 0.1 µM.
Test [7] shares this target. The note with it: at 1 µM.
Test [8] deals with Ribosomal protein S6 kinase alpha-2 (Homo sapiens) (UniProt Q15349). The note with it: at 0.1 µM.
Test [9] has the same target. Conditions: at 1 µM.
In test [10] the target is Ribosomal protein S6 kinase alpha-6 (Homo sapiens) (UniProt Q9UK32). The note with it: at 0.1 µM.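 Note: reported value is the mean inhibition of RSK4, from the GSK PKIS kinase inhibitor screen.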

In general, inhibition refers to the relative decrease from the control value, in per cent.

Sequence of Rho-associated protein kinase 2 (Homo sapiens) (O75116 whole entry, looked up): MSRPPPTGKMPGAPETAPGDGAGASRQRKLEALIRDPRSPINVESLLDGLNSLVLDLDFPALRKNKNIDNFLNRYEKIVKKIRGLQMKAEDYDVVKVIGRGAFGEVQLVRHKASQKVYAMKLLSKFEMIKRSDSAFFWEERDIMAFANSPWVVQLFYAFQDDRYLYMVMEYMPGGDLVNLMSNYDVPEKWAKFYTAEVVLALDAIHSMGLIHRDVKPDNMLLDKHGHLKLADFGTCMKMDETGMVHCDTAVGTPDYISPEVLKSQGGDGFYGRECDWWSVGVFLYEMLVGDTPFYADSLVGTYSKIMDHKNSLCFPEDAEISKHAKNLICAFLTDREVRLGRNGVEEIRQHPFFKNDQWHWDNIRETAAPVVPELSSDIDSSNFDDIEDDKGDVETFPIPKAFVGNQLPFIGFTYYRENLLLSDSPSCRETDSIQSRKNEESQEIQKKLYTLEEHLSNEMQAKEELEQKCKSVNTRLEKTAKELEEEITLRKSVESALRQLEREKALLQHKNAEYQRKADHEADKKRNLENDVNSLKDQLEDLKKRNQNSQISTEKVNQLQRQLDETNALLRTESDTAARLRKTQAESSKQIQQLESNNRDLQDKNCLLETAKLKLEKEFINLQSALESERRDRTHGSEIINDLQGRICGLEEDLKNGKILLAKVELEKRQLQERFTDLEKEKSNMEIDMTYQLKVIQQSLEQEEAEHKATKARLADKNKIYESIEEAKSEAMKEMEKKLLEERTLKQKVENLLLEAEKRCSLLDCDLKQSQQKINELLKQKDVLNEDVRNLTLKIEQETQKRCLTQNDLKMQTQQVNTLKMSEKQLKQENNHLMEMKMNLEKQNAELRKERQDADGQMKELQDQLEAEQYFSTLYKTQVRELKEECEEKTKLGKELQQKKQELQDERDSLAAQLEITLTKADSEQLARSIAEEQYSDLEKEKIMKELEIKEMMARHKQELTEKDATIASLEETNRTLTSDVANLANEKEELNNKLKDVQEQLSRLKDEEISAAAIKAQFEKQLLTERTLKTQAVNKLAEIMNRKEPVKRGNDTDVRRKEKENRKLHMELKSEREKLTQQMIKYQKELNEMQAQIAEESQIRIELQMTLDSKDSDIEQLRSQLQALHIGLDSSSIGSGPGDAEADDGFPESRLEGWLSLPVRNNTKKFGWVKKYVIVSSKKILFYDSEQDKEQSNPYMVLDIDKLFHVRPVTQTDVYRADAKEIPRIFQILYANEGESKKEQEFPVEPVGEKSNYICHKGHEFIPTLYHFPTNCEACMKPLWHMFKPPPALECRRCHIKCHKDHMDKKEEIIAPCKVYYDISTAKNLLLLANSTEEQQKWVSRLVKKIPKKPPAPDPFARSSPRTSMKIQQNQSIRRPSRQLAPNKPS
Sequence of Ribosomal protein S6 kinase alpha-3 (Homo sapiens) (P51812 whole entry): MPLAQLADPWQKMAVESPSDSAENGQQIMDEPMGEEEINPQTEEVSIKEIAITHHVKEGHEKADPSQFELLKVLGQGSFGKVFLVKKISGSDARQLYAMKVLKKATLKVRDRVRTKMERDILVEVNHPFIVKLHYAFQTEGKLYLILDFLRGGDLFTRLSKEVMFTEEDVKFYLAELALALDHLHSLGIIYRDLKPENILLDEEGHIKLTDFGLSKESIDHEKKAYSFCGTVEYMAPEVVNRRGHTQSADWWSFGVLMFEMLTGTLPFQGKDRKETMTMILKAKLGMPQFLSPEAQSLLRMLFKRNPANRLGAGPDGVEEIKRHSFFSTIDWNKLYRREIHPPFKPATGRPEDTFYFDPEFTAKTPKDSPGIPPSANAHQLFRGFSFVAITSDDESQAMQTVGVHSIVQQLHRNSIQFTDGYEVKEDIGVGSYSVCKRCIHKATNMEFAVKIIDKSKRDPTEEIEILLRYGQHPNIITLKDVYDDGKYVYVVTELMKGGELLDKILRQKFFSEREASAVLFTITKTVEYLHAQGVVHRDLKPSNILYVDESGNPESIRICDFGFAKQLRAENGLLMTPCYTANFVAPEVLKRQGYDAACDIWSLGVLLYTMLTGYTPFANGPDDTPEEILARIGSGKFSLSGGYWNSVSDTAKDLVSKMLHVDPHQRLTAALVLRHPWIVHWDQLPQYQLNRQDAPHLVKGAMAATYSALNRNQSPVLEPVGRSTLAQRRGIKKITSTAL
Sequence of Ribosomal protein S6 kinase alpha-1 (Homo sapiens) (Q15418 whole entry): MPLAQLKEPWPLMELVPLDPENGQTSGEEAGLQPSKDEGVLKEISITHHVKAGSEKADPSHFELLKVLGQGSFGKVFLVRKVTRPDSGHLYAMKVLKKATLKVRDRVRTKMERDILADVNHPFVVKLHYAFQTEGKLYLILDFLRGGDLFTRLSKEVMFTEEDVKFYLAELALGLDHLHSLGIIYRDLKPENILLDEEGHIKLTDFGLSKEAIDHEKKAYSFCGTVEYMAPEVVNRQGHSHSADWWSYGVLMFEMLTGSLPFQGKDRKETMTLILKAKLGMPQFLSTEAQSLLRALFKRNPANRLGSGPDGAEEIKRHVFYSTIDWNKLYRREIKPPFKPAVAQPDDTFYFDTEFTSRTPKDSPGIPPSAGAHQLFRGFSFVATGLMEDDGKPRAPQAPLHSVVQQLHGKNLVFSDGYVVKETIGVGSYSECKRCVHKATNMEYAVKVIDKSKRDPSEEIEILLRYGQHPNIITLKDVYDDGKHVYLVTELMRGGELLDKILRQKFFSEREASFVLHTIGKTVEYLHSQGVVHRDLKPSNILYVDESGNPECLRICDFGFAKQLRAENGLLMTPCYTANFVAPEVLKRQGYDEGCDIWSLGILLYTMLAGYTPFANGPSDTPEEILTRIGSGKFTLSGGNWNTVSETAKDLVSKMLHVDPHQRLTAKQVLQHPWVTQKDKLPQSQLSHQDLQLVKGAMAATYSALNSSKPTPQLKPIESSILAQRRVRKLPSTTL
Sequence of Rho-associated protein kinase 1 (Homo sapiens) (Q13464 2-1354 limits assumed): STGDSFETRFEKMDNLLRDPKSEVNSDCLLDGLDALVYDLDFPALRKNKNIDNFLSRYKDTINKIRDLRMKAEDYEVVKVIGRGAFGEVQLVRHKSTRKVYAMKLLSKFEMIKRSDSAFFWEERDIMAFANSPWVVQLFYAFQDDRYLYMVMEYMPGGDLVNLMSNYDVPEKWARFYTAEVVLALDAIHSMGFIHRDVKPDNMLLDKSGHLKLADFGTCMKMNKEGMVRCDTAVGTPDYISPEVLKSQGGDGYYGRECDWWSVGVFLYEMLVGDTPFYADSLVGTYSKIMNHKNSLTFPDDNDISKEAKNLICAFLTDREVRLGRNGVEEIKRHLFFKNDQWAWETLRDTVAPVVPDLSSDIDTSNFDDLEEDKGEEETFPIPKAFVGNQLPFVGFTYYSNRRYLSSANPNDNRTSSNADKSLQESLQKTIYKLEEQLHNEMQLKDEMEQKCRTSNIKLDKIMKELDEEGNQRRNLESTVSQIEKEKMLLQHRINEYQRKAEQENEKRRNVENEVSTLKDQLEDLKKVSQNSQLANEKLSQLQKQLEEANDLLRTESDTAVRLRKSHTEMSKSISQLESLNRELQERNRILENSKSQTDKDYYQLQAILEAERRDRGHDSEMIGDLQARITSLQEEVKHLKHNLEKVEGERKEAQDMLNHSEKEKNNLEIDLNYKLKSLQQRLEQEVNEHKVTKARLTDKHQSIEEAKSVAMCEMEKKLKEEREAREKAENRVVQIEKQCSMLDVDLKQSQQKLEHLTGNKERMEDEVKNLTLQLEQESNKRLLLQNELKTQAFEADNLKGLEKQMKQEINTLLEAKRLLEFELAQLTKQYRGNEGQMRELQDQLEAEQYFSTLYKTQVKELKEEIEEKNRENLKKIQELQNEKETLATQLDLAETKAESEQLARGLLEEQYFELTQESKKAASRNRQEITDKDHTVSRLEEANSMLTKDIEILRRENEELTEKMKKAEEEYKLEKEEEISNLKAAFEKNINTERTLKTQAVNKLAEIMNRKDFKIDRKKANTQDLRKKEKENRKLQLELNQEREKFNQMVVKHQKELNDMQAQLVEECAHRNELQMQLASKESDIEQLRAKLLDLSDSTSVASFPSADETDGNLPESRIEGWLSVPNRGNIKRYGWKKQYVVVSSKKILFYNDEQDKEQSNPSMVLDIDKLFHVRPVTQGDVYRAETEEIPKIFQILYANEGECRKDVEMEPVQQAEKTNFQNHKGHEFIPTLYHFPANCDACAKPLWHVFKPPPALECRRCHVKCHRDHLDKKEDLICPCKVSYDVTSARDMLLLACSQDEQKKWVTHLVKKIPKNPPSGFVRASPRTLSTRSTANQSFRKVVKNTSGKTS
Sequence of Ribosomal protein S6 kinase alpha-6 (Homo sapiens) (Q9UK32 whole entry): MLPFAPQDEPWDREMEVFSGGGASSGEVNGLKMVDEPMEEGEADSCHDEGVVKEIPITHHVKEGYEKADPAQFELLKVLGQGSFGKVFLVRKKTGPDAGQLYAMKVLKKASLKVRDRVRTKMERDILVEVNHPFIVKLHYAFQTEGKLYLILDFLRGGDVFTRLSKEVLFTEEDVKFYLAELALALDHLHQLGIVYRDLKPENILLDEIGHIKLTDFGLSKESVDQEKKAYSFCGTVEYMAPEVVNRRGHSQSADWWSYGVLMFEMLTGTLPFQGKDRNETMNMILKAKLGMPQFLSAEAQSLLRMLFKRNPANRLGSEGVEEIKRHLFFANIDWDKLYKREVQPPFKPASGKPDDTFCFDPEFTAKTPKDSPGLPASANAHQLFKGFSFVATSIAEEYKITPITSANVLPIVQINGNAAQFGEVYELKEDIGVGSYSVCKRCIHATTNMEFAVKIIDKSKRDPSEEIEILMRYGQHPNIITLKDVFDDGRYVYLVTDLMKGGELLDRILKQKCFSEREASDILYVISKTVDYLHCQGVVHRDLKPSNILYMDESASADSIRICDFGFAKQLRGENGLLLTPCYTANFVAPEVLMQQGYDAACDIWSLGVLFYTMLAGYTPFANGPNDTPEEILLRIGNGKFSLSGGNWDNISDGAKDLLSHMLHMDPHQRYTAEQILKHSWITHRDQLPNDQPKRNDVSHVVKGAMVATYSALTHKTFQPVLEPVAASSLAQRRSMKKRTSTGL

For the compound `CNC(=O)c1cncc(/C=C/c2ccccc2C)c1`, the inhibition is 1.27% in [1]; 4.29% in [2]; 8.78% in [3]; 2.39% in [4]; 4.99% in test [5]; 2.14% in test [6]. The inhibition in test [7] came to 3.84%; in test [8] it was 0.87%; in test [9] it was 2.74%; in test [10], 0.45%.
As for `O=C(O[C@H]1CN[C@H](C#Cc2cc3ncnc(Nc4ccc(OCc5cccc(F)c5)c(Cl)c4)c3s2)C1)N1CCOCC1`, the inhibition in [1] is 1.71%; in test [2], 4.15%; in test [3], 8.38%; in [4] it was 1.45%; in test [5], 6.91%; in [6], 1.55%. Also, the inhibition in test [7] is 5.86%; in [8] it was 2.72%; in test [9], 3.4%; in test [10], 2.22%.
For `NS(=O)(=O)c1ccc(N/N=C2\C(=O)Nc3cccc(CCc4ccncc4)c32)cc1`, the inhibition in [1] was 1.51%; in test [2], 0.96%; in test [3] it was 1.68%; in [4], 2.2%; in test [5] it was 1.84%; in test [6], 2.02%. In addition, the inhibition is 2.03% in [7], 2.79% in test [8], 7.37% in [9] and 3.11% in test [10].
For `CCOc1ccc2c(-c3ccnc(Nc4cc(OC)cc(C(F)(F)F)c4)n3)cnn2n1`, the inhibition in test [1] is -0.21%; in test [2] it was 0.14%; in test [3] it was -0.36%; in test [4], -0.43%; in test [5], -1.47%; in test [6], -0.09%. In addition, the inhibition in test [7] is -1.49%; in [8], 0.44%; in test [9], 0.33%; in test [10], 1.36%.
As for `Cn1c(-c2nonc2N)nc2cnccc21`, the inhibition in test [1] came out at 52.4%; in test [2], 20%; in test [3], 67.5%; in test [4], 9.65%; in [5], 44.8%; in test [6], 3.58%. The inhibition in test [7] is 23%; in test [8], 8.32%; in test [9], 41.4%; in test [10], 2.49%.
As for `NS(=O)(=O)c1cccc(N/C=C2\C(=O)Nc3ccccc32)c1`, the inhibition in test [1] was 3.96%; in test [2] it was 2.91%; in [3], 5.46%; in test [4], 3.72%; in test [5] it was 17.6%; in test [6] it was 2.42%. For the same compound, the inhibition in [7] worked out at 15.2%; in test [8], 5.57%; in [9] it was 26.2%; in [10], 4.77%.
`COc1cc(N2CCN(C(C)C)CC2)ccc1Nc1nc(Nc2cccc3ncccc23)c2cc[nH]c2n1`: the inhibition in test [1] is 0.37%; in [2] it was 0.02%; in [3] it was 0.45%; in [4], 0.19%; in test [5], 3.05%; in test [6] it was 1.66%. Moreover, the inhibition in test [7] worked out at 5.2%; in test [8], 1.37%; in test [9] it was 3.33%; in [10] it was 0.58%.
For the compound `Fc1ccc(Nc2nccc(-c3c(-c4ccc(C(F)(F)F)cc4)nn4ncccc34)n2)cc1F`, the inhibition in [1] was 2.54%; in [2], 1.24%; in [3] it was 2.36%; in test [4], 0.24%; in test [5], -0.46%; in [6] it was -0.49%. Also, the inhibition was -1.74% in [7], 1.11% in test [8], 2.41% in [9] and 1.29% in [10].
For `Cc1ccc(-c2cc3c(NC(=O)C4CC4)ncnc3o2)cc1`, the inhibition in [1] came out at 2.27%; in test [2], 2.81%; in [3] it was 1.43%; in test [4], 2.52%; in test [5], 4.28%; in [6] it was 1.27%. The inhibition in test [7] was 2.17%; in [8], 2.35%; in test [9], 2.3%; in test [10], 0.9%.
In the case of `CCS(=O)(=O)c1ccc(OC)c(Nc2ncc(-c3cccc(C(C)=O)c3)o2)c1`, the inhibition in test [1] came out at 2.14%; in [2], 1.98%; in test [3], 6.73%; in test [4], 2.43%; in test [5], 5.75%; in [6], 1.27%. For the same compound, the inhibition in [7] was 3.54%; in test [8] it was 0.6%; in test [9], 3.67%; in test [10] it was 1%.
In the case of `CN(C)CCNC(=O)Nc1ccc(N(C)c2ccnc(Nc3ccc(CS(C)(=O)=O)cc3)n2)cc1`, the inhibition was determined as 19.8% in [1]; 5.05% in [2]; 24% in test [3]; 2.03% in test [4]; 2.41% in test [5]; 0.87% in test [6]. Besides, the inhibition in [7] turned out to be 2.03%; in test [8] it was 2.14%; in test [9] it was 4.06%; in [10] it was 1.56%.
Consider `CS(=O)(=O)CCNCc1ccc(-c2ccc3ncnc(Nc4ccc(OCc5cccc(C(F)(F)F)c5)cc4)c3c2)o1`, for which the inhibition in [1] was 3.01%; in [2], 2.07%; in test [3] it was 3.5%; in test [4], 0.96%; in [5], 2.45%; in test [6], -0.35%. The inhibition is 3.53% in test [7], 1.21% in test [8], 2.69% in [9] and 0.05% in [10].
`CC1=C(C(=O)Nc2ccc3[nH]ncc3c2)C(c2ccc(F)cc2)N=C(c2ccc(C(F)(F)F)nc2)N1` (stereo not given): the inhibition in test [1] is 73.2%; in test [2], 35.7%; in [3], 75%; in [4] it was 0.61%; in test [5], 4.49%; in test [6], -0.02%. Moreover, the inhibition was 2.71% in [7], 1.05% in [8], 3.76% in test [9] and 0.55% in [10].
For the compound `Nc1nonc1-c1nc2cnccc2n1C1CC1`, the inhibition is 79.3% and 77.8% in [1]; 56.4% and 54.3% in test [2]; 81% and 77.9% in test [3]; 66.3% and 63.6% in test [4]; 84.2% and 79.4% in test [5]; 46.1% and 47% in test [6]. For the same compound, the inhibition was 79% and 75.8% in test [7]; 67% and 69.5% in test [8]; 90.9% and 91.2% in [9]; 10.3% and 11.7% in test [10].
In the case of `COc1ccc2ncn(-c3cc(O[C@H](C)c4ccccc4C(F)(F)F)c(C(N)=O)s3)c2c1`, the inhibition in test [1] was 0.18%; in [2], -0.01%; in test [3], -0.4%; in test [4], 0.85%; in [5], 3.85%; in test [6] it was 1.38%. Further, the inhibition in test [7] was 6.99%; in [8], 0.69%; in test [9], 2.5%; in [10], 1.31%.
